In all, about 310,000 compounds went through this assay and about 14,000 (4.5%) showed an effect of 50% or more. The effect is printed as a negative number. The full list was thinned out, with strong results kept by preference.
These compounds were tested against human ether-à-go-go-related gene (hERG) potassium channel (human, UniProt Q12809) (assay: primary screen, population patch clamp on CHO cells stably expressing hERG; higher = less effect of the substance).
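Note: peak tail current of the secondary pulse compared with the same well before compound.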

Chain of human ether-à-go-go-related gene (hERG) potassium channel (Q12809 whole entry, looked up): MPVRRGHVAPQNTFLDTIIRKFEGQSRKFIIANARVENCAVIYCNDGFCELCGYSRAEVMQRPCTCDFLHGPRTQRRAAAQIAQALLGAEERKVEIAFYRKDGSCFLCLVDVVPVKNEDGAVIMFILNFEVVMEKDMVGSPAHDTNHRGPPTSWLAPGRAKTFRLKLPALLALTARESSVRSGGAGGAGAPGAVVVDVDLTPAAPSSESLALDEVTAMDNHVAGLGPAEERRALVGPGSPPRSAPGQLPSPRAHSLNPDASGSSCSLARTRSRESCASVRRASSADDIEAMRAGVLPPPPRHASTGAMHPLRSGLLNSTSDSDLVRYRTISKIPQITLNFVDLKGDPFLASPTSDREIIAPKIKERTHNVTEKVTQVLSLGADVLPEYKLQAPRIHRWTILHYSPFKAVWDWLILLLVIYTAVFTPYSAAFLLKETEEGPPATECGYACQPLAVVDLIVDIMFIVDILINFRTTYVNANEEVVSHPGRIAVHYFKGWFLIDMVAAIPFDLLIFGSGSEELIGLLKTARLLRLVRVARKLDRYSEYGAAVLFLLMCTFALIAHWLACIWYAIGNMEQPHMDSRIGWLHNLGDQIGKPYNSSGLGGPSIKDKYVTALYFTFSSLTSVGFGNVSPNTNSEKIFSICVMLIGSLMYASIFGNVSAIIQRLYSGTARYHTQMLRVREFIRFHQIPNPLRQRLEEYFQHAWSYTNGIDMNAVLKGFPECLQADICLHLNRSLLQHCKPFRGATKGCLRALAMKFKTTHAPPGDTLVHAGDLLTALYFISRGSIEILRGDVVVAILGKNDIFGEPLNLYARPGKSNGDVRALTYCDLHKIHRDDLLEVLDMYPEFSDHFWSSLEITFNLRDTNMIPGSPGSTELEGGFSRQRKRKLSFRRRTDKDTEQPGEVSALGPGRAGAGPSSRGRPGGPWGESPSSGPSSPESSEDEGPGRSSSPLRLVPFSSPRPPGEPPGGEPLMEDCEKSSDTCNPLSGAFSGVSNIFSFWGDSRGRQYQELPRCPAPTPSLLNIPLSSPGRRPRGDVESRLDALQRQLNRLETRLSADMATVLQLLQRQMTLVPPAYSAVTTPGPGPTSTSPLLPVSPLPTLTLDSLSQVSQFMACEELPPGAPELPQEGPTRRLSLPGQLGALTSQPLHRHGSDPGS

First: COc1cccc(C(=O)C2CCCN(Cc3cccc4c3OCO4)C2)c1 (stereo not shown)
Second: COc1ccc(C(=O)C2CCCN(Cc3cccc4c3OCO4)C2)cc1OC (stereo not shown)
The “hERG current change (%, negative = inhibition) at 10uM” value of the first is higher: -49.4% for the first, -73.8% for the second.

Going from `CCNC(=O)N1CCCC(C(=O)c2ccc(OC)c(OC)c2)C1` (stereo not shown) to `CCOC(=O)C1CCCN(c2c(Nc3ccc(C)c(C)c3)c(=O)c2=O)C1` (stereo not shown), the “hERG current change (%, negative = inhibition) at 10uM” value falls from 20.8% to -25.1%.

Compared with `CCN1C(=O)CC(N2CCN(c3cccc(OC)c3)CC2)C1=O` (stereo not shown), `Cn1c(O)c(C=NCCN2CCN(C(=O)c3ccccc3)CC2)c(=O)n(C)c1=O` is lower in “hERG current change (%, negative = inhibition) at 10uM” value: 14.1% for the first, -16.6% for the second.

First: Cc1cc2nccc(-c3ccccn3)n2n1
Second: CSc1ncccc1C(=O)NCCc1ccccc1
The “hERG current change (%, negative = inhibition) at 10uM” value of the first is higher: 28.3% for the first, 7.94% for the second.

Going from `Cc1ccc(Nc2nc(=O)[nH]nc2C)cc1` to `Cc1ccc(-n2[nH]c(C)c(/C=N/Nc3ccc([N+](=O)[O-])cc3[N+](=O)[O-])c2=O)cc1`, the “hERG current change (%, negative = inhibition) at 10uM” value rises from -9.45% to 23.9%.

Compared with `CC1CCCCC1NC(=O)CCNC(=O)N1CC(=O)Nc2ccccc21` (stereo not shown), `Cn1cc(CC(=O)NC2CCCCC2)c2ccccc21` is higher in “hERG current change (%, negative = inhibition) at 10uM” value: 10.5% for the first, 21.3% for the second.

First: CC(=O)Nc1cccc(-c2nnc(SCC(=O)n3c4c(c5ccccc53)CCCC4)n2C)c1
Second: CC(=O)Nc1cccc(NC(=O)CSc2nccn2Cc2ccc(F)cc2)c1
The “hERG current change (%, negative = inhibition) at 10uM” value of the first is higher: 2.33% for the first, 0.742% for the second.

Compared with `CCOC(=O)c1sc(NC(=O)CSc2nnnn2-c2ccccc2)c(C(=O)OCC)c1C`, `CCOC(=O)c1c(NC(=O)CSc2nnnn2-c2ccccc2)sc2c1CCC(C)C2` (stereo not shown) is lower in “hERG current change (%, negative = inhibition) at 10uM” value: 4.34% for the first, -5.66% for the second.

First: CCOC(=O)c1c(NC(=O)CSc2nnnn2-c2ccccc2)sc2c1CC(C)(C)NC2(C)C
Second: CCOC(=O)c1c(NC(=O)CSc2nnnn2-c2ccccc2OCC)sc2c1CC(C)(C)NC2(C)C
The “hERG current change (%, negative = inhibition) at 10uM” value of the first is higher: -64.3% for the first, -71.2% for the second.

Compared with `CCOC(=O)c1c(NC(=O)COc2ccccc2OCC)sc2c1CC(C)(C)NC2(C)C`, `CCOC(=O)c1c(NC(=O)COc2ccccc2F)sc2c1CC(C)(C)NC2(C)C` is lower in “hERG current change (%, negative = inhibition) at 10uM” value: 13.3% for the first, 5.17% for the second.

Going from `CCOC(=O)c1c(NC(=O)CSc2nc3ccccc3[nH]2)sc2c1CC(C)(C)NC2(C)C` to `CCOC(=O)c1c(NC(=O)CSc2nc3ccc(C)cc3[nH]2)sc2c1CC(C)(C)NC2(C)C`, the “hERG current change (%, negative = inhibition) at 10uM” value rises from -45.2% to -44.3%.

First: CCOC(=O)c1c(NC(=O)COc2ccccc2)sc2c1CC(C)(C)NC2(C)C
Second: CCOC(=O)c1c(NC(=O)Cc2ccccc2)sc2c1CC(C)(C)NC2(C)C
The “hERG current change (%, negative = inhibition) at 10uM” value of the first is higher: 14.3% for the first, -52% for the second.

Compared with `COC(=O)c1c(NC(=O)Cc2ccccc2)sc2c1CC(C)(C)NC2(C)C`, `CCOC(=O)c1c(NC(=O)CSc2ncccn2)sc2c1CC(C)(C)NC2(C)C` is lower in “hERG current change (%, negative = inhibition) at 10uM” value: -11.1% for the first, -55.9% for the second.

Compared with `N#Cc1ccc2ccn(CC(=O)NCc3ccccc3)c2c1`, `O=C(NCCCCc1ccccc1)c1ccccc1Cl` is lower in “hERG current change (%, negative = inhibition) at 10uM” value: -1.22% for the first, -9.21% for the second.

First: O=C(CN1CCN(Cc2ccccc2F)C1=O)NC1CCCC1
Second: COc1ccc(N(C(=O)Cn2nnc(-c3ccc(F)cc3)n2)C(C)C(=O)NC2CCCC2)cc1 (stereo not shown)
The “hERG current change (%, negative = inhibition) at 10uM” value of the first is higher: 1.87% for the first, -22% for the second.

Compared with `Cc1nccn1CC(O)COC1CCCCC1` (stereo not shown), `CC(C)CCNC(=O)C1CCN(S(=O)(=O)c2ccc3c(c2)CC(C)N3C(=O)C2CCC2)CC1` (stereo not shown) is lower in “hERG current change (%, negative = inhibition) at 10uM” value: 13% for the first, -12.7% for the second.

Compared with `Nc1nnnn1/N=C/c1cccs1`, `CCOC(=O)N/N=C(\C)c1cccs1` is higher in “hERG current change (%, negative = inhibition) at 10uM” value: 3.28% for the first, 20.2% for the second.

Compared with `CC(C)n1c(CN2CCN(Cc3ccccc3)CC2)nc2ccccc21`, `Cc1nnc(SCc2nc3ccccc3s2)n1-c1ccccc1` is higher in “hERG current change (%, negative = inhibition) at 10uM” value: -14.4% for the first, 2.82% for the second.

Going from `CCN(CC)C(=O)CSc1nc2c(sc(=S)n2Cc2ccco2)c(=O)n1-c1ccccc1` to `CCN(CC)C(=O)CSc1nc2c(sc(=S)n2-c2ccccc2)c(=O)n1Cc1ccco1`, the “hERG current change (%, negative = inhibition) at 10uM” value falls from -29.4% to -78.7%.

Going from `CCN(CC)C(=O)CSc1nc2c(sc(=S)n2CC)c(=O)n1-c1ccccc1` to `CCN(CC)C(=O)CSc1nc2c(sc(=S)n2-c2ccccc2OC)c(=O)n1-c1ccccc1`, the “hERG current change (%, negative = inhibition) at 10uM” value rises from -66.9% to -4.22%.

Compared with `CCn1c(=S)sc2c(=O)n(-c3ccccc3)c(SC)nc21`, `CCC(C)NC(=O)CSc1nc2c(sc(=S)n2Cc2ccco2)c(=O)n1-c1ccccc1` (stereo not shown) is higher in “hERG current change (%, negative = inhibition) at 10uM” value: -11.2% for the first, -9.99% for the second.

First: CN(Cc1ccccc1)C(=S)Nc1cccnc1
Second: CCn1cc(C(=O)NC(=S)Nc2ccccc2Br)cn1
The “hERG current change (%, negative = inhibition) at 10uM” value of the first is higher: 9.05% for the first, 3.21% for the second.

Going from `COc1c(C)cc(Br)cc1C(=O)Nc1ccc(Cc2ccncc2)cc1` to `CCOC(=O)c1ccc(NC(=O)c2ccccc2C)cc1`, the “hERG current change (%, negative = inhibition) at 10uM” value falls from -3.5% to -21.2%.

First: CCC/C(O)=C1\C(=O)CC(c2ccccc2)CC1=NCCc1c(C)[nH]c2ccccc12 (stereo not shown)
Second: Cc1[nH]n(-c2ccc([N+](=O)[O-])cc2)c(=O)c1C=NCCc1c(C)[nH]c2ccccc12
The “hERG current change (%, negative = inhibition) at 10uM” value of the first is lower: -39.3% for the first, 1.38% for the second.

First: CC1(C)CC(=O)C(C=NCCN2CCN(C(=O)c3ccc(F)cc3)CC2)=C(O)C1
Second: CC1(C)CC(=O)C(C=NCCN2CCN(C(=O)c3ccc(Br)cc3)CC2)=C(O)C1
The “hERG current change (%, negative = inhibition) at 10uM” value of the first is higher: -21.1% for the first, -48.2% for the second.

Going from `C=CCNC(=S)N1CCN(CCN=Cc2c(C)[nH]n(-c3ccc([N+](=O)[O-])cc3)c2=O)CC1` to `Cc1[nH]n(-c2ccc([N+](=O)[O-])cc2)c(=O)c1C=NCCN1CCN(C(=O)C(C)C)CC1`, the “hERG current change (%, negative = inhibition) at 10uM” value rises from -72.1% to -64.2%.

Compared with `Cc1[nH]n(-c2ccc([N+](=O)[O-])cc2)c(=O)c1C=NCCN1CCN(C(=O)c2ccc(F)cc2)CC1`, `Cc1[nH]n(-c2ccc([N+](=O)[O-])cc2)c(=O)c1C=NCCN1CCN(C(=O)c2ccc(Br)cc2)CC1` is lower in “hERG current change (%, negative = inhibition) at 10uM” value: -73.7% for the first, -76.6% for the second.

First: CC(=O)N1CCN(CCN=Cc2c(O)n(-c3ccc(F)cc3)c(=S)[nH]c2=O)CC1
Second: CNC(=S)N1CCN(CCN=Cc2c(O)n(-c3ccc(C)cc3)c(=S)[nH]c2=O)CC1
The “hERG current change (%, negative = inhibition) at 10uM” value of the first is higher: 22.1% for the first, 21.2% for the second.

First: Cc1[nH]n(-c2ccc([N+](=O)[O-])cc2)c(=O)c1C=NCCN1CCN(C(=O)c2ccccc2)CC1
Second: Cc1[nH]n(-c2ccc([N+](=O)[O-])cc2)c(=O)c1C=NCCN1CCN(C(=O)c2ccccc2F)CC1
The “hERG current change (%, negative = inhibition) at 10uM” value of the first is lower: -71.6% for the first, -71.2% for the second.

Going from `O=c1c(C=NCCN2CCNCC2)c(-c2ccccc2)[nH]n1-c1ccc([N+](=O)[O-])cc1` to `COc1ccc(-c2[nH]n(-c3ccc([N+](=O)[O-])cc3)c(=O)c2C=NCCN2CCNCC2)cc1`, the “hERG current change (%, negative = inhibition) at 10uM” value rises from -66.4% to -4.9%.

Compared with `O=c1c(C=NCC2CCCO2)c(-c2ccccc2)[nH]n1-c1ccc([N+](=O)[O-])cc1` (stereo not shown), `Cc1[nH]n(-c2ccc([N+](=O)[O-])cc2)c(=O)c1C=NCCc1c[nH]c2ccccc12` is higher in “hERG current change (%, negative = inhibition) at 10uM” value: 7.58% for the first, 13.2% for the second.

First: COc1cc2cc(CN(CCO)S(=O)(=O)c3ccccc3Cl)c(=O)[nH]c2cc1OC
Second: COc1ccc(CCN=Cc2c(C)[nH]n(-c3ccc([N+](=O)[O-])cc3)c2=O)cc1OC
The “hERG current change (%, negative = inhibition) at 10uM” value of the first is lower: 0.98% for the first, 16.4% for the second.

Going from `CN(NC1OC(=O)c2ccccc21)c1ccc(C(F)(F)F)cc1[N+](=O)[O-]` (stereo not shown) to `Cc1[nH]n(-c2ccccc2)c(=O)c1/C=N/NC(=O)c1cccc(F)c1`, the “hERG current change (%, negative = inhibition) at 10uM” value falls from 34.2% to 20.1%.

First: O=C(Nc1ccc(S(=O)(=O)Nc2ncccn2)cc1)C12CC3CC(CC(C3)C1)C2
Second: COc1cc2c(cc1NC(=O)C(C)OC(=O)c1ccc(S(=O)(=O)Nc3ccccc3Cl)cc1)oc1ccccc12 (stereo not shown)
The “hERG current change (%, negative = inhibition) at 10uM” value of the first is lower: 13.4% for the first, 21.8% for the second.

Compared with `Cc1cc(C)c2nc(N3CCCN(C(=O)c4cnccn4)CC3)c(C#N)cc2c1`, `O=C(O)CSCC(=O)N1CCCN(c2nc3ccc(Cl)cc3s2)CC1` is higher in “hERG current change (%, negative = inhibition) at 10uM” value: -38.5% for the first, 5.89% for the second.

First: CCc1nnc(SCC(=O)Nc2nccs2)n1CC
Second: CCCCCCNc1cc(C)oc(=O)c1C(C)=O
The “hERG current change (%, negative = inhibition) at 10uM” value of the first is higher: 18% for the first, -34.2% for the second.

Going from `Cc1ccsc1C1C(C#N)=C(N)Oc2n[nH]c(C)c21` (stereo not shown) to `Cc1[nH]n(-c2ccc([N+](=O)[O-])cc2)c(=O)c1/C=N/N1CCOCC1`, the “hERG current change (%, negative = inhibition) at 10uM” value falls from 18.7% to 0.128%.

Compared with `Cc1[nH]n(-c2ccccc2)c(=O)c1/C=N/NC(=O)c1ccccc1F`, `COC(=O)CN=Cc1c(C)[nH]n(-c2ccccc2)c1=O` is lower in “hERG current change (%, negative = inhibition) at 10uM” value: 2.32% for the first, -1.99% for the second.

First: Cc1[nH]n(-c2ccc([N+](=O)[O-])cc2)c(=O)c1C=NCCN1CCN(C(=O)c2cccc(F)c2)CC1
Second: Cc1[nH]n(-c2ccc([N+](=O)[O-])cc2)c(=O)c1C=NCCc1ccc(S(N)(=O)=O)cc1
The “hERG current change (%, negative = inhibition) at 10uM” value of the first is lower: -73.4% for the first, 10.7% for the second.

First: CC(=O)c1ccc(NC(=O)C2C3C=CC(C3=C(c3ccccc3)c3ccccc3)C2C(=O)O)cc1 (stereo not shown)
Second: CCOC(=O)NC(=O)COC(=O)c1ccc(O)cc1
The “hERG current change (%, negative = inhibition) at 10uM” value of the first is higher: 2.53% for the first, -6.29% for the second.

First: Br.COc1ccc(N=C/C=C2/C=C(c3ccccc3)OC(C)(C)O2)cc1
Second: COc1cc(-c2nc3ccccn3c2/N=C/c2cccc(F)c2)ccc1O
The “hERG current change (%, negative = inhibition) at 10uM” value of the first is lower: -49.1% for the first, 4.38% for the second.

Source: article PMC4336329 (PLoS ONE, 2015)
